The values that follow come from PubChem BioAssay (EPA / NIEHS).

The nature of test [1]: ATG_CRE_CIS: Attagene CIS-FACTORIAL HepG2 Assay for human cAMP Responsive Element (CRE) binding protein 3 (AID 2282926). The note with it: HepG2 CRE cis-reporter, Attagene multiplexed mRNA; actives raise or lower the signal. The method in brief: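 Transfected HepG2 were treated for 24 hours, then RNA was extracted and reporter cDNA amplified with sequence-specific primers. Labelled fragments were separated by capillary electrophoresis, and the CRE signal was fitted bidirectionally with DMSO as baseline.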

Test [2] deals with CCAAT/enhancer-binding protein beta (Homo sapiens) (UniProt P17676). Nature of the test: ATG_C_EBP_CIS: Attagene CIS-FACTORIAL HepG2 Assay for human CCAAT/Enhancer Binding Protein (C/EBP) beta (AID 2282927). To be noted: HepG2 Attagene cis-factorial transcription factor reporter; actives raise or lower the signal. The method in brief: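 Changes in reporter mRNA, rather than exogenous chimeric receptor activity, reflect native C/EBP signalling in transfected HepG2 cells dosed for 24 h; transcripts are detected by RT-PCR and capillary electrophoresis.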
Sequence of CCAAT/enhancer-binding protein beta (Homo sapiens) (P17676 whole entry, looked up): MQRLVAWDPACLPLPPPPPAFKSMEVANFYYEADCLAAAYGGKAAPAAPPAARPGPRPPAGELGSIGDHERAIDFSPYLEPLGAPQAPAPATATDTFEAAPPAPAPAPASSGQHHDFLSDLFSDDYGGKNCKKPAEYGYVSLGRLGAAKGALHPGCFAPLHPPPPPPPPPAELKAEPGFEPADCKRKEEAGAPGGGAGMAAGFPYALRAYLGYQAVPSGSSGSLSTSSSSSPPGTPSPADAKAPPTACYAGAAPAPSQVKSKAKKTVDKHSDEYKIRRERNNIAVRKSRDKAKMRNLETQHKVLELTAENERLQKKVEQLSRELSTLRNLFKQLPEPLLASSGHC

Test [3] is described as follows: ATG_CMV_CIS: Attagene CIS-FACTORIAL HepG2 Assay for human CMV (Internal Marker) (AID 2282928).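 Also: endpoint acts as a background internal control marker rather than a target.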 The note with it: HepG2 CMV promoter reporter, transcription factor profiling; actives raise or lower the signal. The method in brief:
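HepG2 cells transiently transfected with multiple cis-regulated reporter units; 24 h compound exposure. Reporter mRNA quantified by RT-PCR, 6-FAM primer-extension labeling, HpaI digestion and capillary electrophoresis; bidirectional fitting against DMSO baseline.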

Test [4] is described as follows: ATG_DR4_LXR_CIS: Attagene CIS-FACTORIAL HepG2 Assay for human Liver X Receptor (LXR), DR4 submotif (AID 2282929). To be noted: HepG2 Attagene DR4 cis-reporter, mRNA transcription; actives raise or lower the signal. In short, it runs like this: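 After transient transfection with multiplexed cis-promoter reporter units, HepG2 cells received test chemicals for 24 h. Reporter mRNA induction, detected by fluorescence after RT-PCR and capillary electrophoresis, was scored relative to DMSO.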

Test [5] deals with Aryl hydrocarbon receptor (Homo sapiens) (UniProt P35869). Kind of test: ATG_Ahr_CIS: Attagene CIS-FACTORIAL HepG2 Assay for human Aryl Hydrocarbon Receptor (Ahr) (AID 2282930). To be noted: HepG2 AhR cis-factorial reporter transcription; actives raise or lower the signal. The method in brief: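 HepG2, transient MRTU (cis) transfection, 24 h exposure. RNA → cDNA → PCR → 6-FAM primer extension → HpaI 2 h 37 C → CE. Fit: bidirectional, DMSO baseline.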
Sequence of Aryl hydrocarbon receptor (Homo sapiens) (P35869 whole entry, looked up): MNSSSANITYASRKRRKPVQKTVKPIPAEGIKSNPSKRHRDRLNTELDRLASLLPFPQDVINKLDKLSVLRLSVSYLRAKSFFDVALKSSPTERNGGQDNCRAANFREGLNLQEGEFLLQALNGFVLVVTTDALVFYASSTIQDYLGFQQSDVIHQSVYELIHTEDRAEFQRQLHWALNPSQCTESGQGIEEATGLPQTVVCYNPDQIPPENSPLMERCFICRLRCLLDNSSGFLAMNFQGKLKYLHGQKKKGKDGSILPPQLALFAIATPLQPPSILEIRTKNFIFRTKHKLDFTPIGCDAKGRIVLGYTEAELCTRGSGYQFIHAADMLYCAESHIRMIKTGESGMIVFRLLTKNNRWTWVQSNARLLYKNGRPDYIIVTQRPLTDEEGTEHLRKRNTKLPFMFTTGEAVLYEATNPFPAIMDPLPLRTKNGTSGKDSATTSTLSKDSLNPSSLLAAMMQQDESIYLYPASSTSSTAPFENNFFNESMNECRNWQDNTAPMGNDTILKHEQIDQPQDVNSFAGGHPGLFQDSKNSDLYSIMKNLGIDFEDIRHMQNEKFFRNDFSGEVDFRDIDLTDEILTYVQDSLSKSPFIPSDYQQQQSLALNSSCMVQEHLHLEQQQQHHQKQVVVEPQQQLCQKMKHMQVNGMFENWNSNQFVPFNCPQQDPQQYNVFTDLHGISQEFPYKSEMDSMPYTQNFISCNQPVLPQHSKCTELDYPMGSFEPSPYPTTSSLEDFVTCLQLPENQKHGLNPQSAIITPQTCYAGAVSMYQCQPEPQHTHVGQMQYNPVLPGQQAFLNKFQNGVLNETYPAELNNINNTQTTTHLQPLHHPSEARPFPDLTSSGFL

The nature of test [6]: ATG_AP_1_CIS: Attagene CIS-FACTORIAL HepG2 Assay for human Activator Protein 1 (AP-1) (AID 2282931). The note with it: HepG2 Attagene cis-factorial AP-1 reporter mRNA; actives raise or lower the signal. In short, it runs like this:
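After 24 h incubation with test chemical, RNA from transfected HepG2 cells was reverse-transcribed, amplified, fluorescently labelled and digested before capillary electrophoresis. Reporters were driven by cis-regulatory promoters; activity fitted bidirectionally versus DMSO.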

Test [7] can be described thus: ATG_AP_2_CIS: Attagene CIS-FACTORIAL HepG2 Assay for human Activator Protein 2 (AP-2) (AID 2282932). The note with it: HepG2 AP-2 cis-reporter, Attagene transcription factor profiling; actives raise or lower the signal. In short, it runs like this:
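HepG2, transient MRTU transfection, cis-regulated reporters; 24 h compound exposure; RNA isolated, RT-PCR, 6-FAM labelling, HpaI digest, CE fluorescence. DMSO = negative control/baseline, bidirectional fit.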

Test [8] in a line: ATG_BRE_CIS: Attagene CIS-FACTORIAL HepG2 Assay for human Bone Morphogenetic Protein (BMP) Response Element (BRE) (AID 2282933). To be noted: HepG2 BMP response element reporter, Attagene transcription factor profiling; actives raise or lower the signal. The method in brief:
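A HepG2 multiplex reporter system measured inducible reporter mRNA 24 h post-dosing. Detection: RT-PCR, 6-FAM primer extension, HpaI digestion, capillary electrophoresis. Activity fitted bidirectionally relative to DMSO.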

Test [9] concerns the target Retinoic acid receptor alpha (Homo sapiens) (UniProt P10276). Kind of test: ATG_DR5_RAR_CIS: Attagene CIS-FACTORIAL HepG2 Assay for human Retinoic Acid Receptor Alpha (RARE), DR5 submotif (AID 2282934).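 As to AC50: reporter responds to endogenous RAR alpha beta and gamma in HepG2 not RARA alone.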 The note with it: HepG2 Attagene cis-factorial RARE DR5 reporter, mRNA; actives raise or lower the signal. In short, it runs like this:
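HepG2, transient cis-reporter transfection, 24 h exposure. mRNA readout: RT-PCR, FAM label, HpaI cut, capillary electrophoresis. DMSO baseline, gain/loss fitting.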

The target in test [10] is Transcription factor E2F1 (Homo sapiens) (UniProt Q01094). Kind of test: ATG_E2F_CIS: Attagene CIS-FACTORIAL HepG2 Assay for human E2F Transcription Factor 1 (AID 2282935). The note with it: HepG2 Attagene cis-reporter, E2F reporter RNA transcripts; actives raise or lower the signal. In short, it runs like this: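 Cis-element reporter mRNA induction in transiently transfected HepG2, 24 h exposure. Activity fitted in both directions relative to DMSO negative control.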
Sequence of Transcription factor E2F1 (Homo sapiens) (Q01094 whole entry, looked up): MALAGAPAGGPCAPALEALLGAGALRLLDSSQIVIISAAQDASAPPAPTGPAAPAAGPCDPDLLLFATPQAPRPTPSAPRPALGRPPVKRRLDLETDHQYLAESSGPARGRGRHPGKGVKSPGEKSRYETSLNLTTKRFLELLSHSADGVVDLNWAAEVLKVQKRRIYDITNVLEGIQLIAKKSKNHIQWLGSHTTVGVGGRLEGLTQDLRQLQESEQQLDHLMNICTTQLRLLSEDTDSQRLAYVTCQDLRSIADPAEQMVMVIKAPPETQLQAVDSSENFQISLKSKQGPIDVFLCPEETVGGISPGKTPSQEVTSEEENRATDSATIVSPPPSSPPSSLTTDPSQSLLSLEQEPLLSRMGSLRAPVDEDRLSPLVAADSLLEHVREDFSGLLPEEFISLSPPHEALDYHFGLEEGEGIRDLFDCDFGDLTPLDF

Test [11] is described as follows: ATG_E_Box_CIS: Attagene CIS-FACTORIAL HepG2 Assay for human Enhancer Box (E-box) (AID 2282936). To be noted: HepG2 E-box cis-reporter transcription, actives raise or lower the signal. In short, it runs like this: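 Cells: HepG2 (human liver), transient MRTU transfection. Exposure 24 h. RNA → oligo(dT) RT → PCR → 6-FAM label → HpaI → CE. Activity fitted both directions relative to DMSO.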

A short description of test [12]: ATG_M_61_CIS: Attagene CIS-FACTORIAL HepG2 Assay for M61 Transcription Factor (Internal Marker) (AID 2282937). To be noted: HepG2 Attagene CIS-FACTORIAL M61 internal marker reporter; actives raise or lower the signal. In short, it runs like this: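 Using transiently transfected HepG2 liver cells, reporter transcript levels were assessed 24 h post-dosing by RT-PCR and capillary electrophoresis. Changes in either direction were fitted relative to DMSO controls.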

A short description of test [13]: ATG_EGR_CIS: Attagene CIS-FACTORIAL HepG2 Assay for human Early Growth Response 1 (EGR1) (AID 2282938). The note with it: HepG2 Attagene CIS-FACTORIAL EGR reporter mRNA; actives raise or lower the signal. In short, it runs like this:
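Fluorescent capillary-electrophoresis signal of reporter cDNA fragments serves as read-out. HepG2 cells bear transiently transfected cis-promoter reporter units and are exposed 24 h; gain- or loss-of-signal is fitted against DMSO.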

Test [14] can be described thus: ATG_M_19_CIS: Attagene CIS-FACTORIAL HepG2 Assay for M19 Transcription Factor (Internal Marker) (AID 2282939). To be noted: HepG2 Attagene CIS-FACTORIAL M19 internal marker reporter; actives raise or lower the signal. The method in brief:
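Chemical-treated HepG2 (24 h) with MRTU constructs; reporter transcripts detected by fluorescent RT-PCR fragment analysis on capillary electrophoresis. Internal background marker, DMSO as baseline.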

Test [15] in a line: ATG_Ets_CIS: Attagene CIS-FACTORIAL HepG2 Assay for human Erythroblast Transformation Specific (ETS) (AID 2282941). The note with it: HepG2 ETS cis-reporter transcription, actives raise or lower the signal. In short, it runs like this:
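HepG2 cells transiently transfected with cis-promoter reporter transcription units were dosed for 24 h; reporter mRNA was measured by RT-PCR, 6-FAM primer extension, HpaI digestion and capillary electrophoresis, with bidirectional fitting against DMSO baseline.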

Test [16] concerns the target Hepatocyte nuclear factor 3-beta (Homo sapiens) (UniProt Q9Y261). Kind of test: ATG_FoxA2_CIS: Attagene CIS-FACTORIAL HepG2 Assay for human Forkhead box A2 (FOXA2) (AID 2282942). To be noted: HepG2 cis-reporter transcription factor activity, 24 h; actives raise or lower the signal. In short, it runs like this: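 Fluorescence signal of reporter cDNA fragments, separated by capillary electrophoresis, reflects endogenous transcription factor activity in transfected HepG2 after 24 h. Both increases and decreases fitted against DMSO.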

Test [17] is described as follows: ATG_GATA_CIS: Attagene CIS-FACTORIAL HepG2 Assay for human GATA Binding Protein (AID 2282944). The note with it: HepG2 GATA cis-element reporter, Attagene multiplex mRNA; actives raise or lower the signal. In short, it runs like this:
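Transfected cis-reporter HepG2 cells were treated with chemicals for 24 hours. Total RNA was then converted to cDNA, amplified with reporter-specific primers and analysed by fluorescent capillary electrophoresis, using DMSO-treated wells as baseline.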

Test [18] can be described thus: ATG_GLI_CIS: Attagene CIS-FACTORIAL HepG2 Assay for human Zinc Finger Protein GLI1 (AID 2282945). To be noted: HepG2, Attagene cis-factorial reporter mRNA, GLI element; actives raise or lower the signal. The method in brief: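 Bidirectional curve fits relative to DMSO, using reporter mRNA levels from RT-PCR plus capillary electrophoresis. Cells were HepG2 transiently carrying cis-regulated reporter constructs, harvested 24 h after dosing.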

“And” between values parts separate entries of the source, which are not always exact repeats. Equal entries are not always repeated. Some compounds were tested as several samples or in several runs, with calls that do not always agree. The source made the active and inactive calls. The calls were made as follows: active = hit-call score of the fitted dose curve at least 0.9, where 1 is the maximum; inactive = score below 0.9.

Sequence of Retinoic acid receptor alpha (Homo sapiens) (P10276 whole entry, looked up): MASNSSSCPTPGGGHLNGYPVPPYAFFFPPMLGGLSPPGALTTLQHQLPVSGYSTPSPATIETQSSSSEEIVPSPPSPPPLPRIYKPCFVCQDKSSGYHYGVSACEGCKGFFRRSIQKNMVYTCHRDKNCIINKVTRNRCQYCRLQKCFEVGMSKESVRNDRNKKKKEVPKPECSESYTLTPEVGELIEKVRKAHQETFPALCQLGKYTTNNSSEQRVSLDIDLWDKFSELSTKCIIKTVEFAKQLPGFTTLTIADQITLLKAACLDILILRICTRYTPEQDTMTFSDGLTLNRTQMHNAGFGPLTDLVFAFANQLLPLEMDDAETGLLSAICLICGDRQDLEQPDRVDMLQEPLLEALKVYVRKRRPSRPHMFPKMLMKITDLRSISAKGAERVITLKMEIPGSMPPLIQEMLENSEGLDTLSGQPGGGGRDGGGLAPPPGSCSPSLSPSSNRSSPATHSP
Sequence of Hepatocyte nuclear factor 3-beta (Homo sapiens) (Q9Y261 whole entry, looked up, the tested form may be a part): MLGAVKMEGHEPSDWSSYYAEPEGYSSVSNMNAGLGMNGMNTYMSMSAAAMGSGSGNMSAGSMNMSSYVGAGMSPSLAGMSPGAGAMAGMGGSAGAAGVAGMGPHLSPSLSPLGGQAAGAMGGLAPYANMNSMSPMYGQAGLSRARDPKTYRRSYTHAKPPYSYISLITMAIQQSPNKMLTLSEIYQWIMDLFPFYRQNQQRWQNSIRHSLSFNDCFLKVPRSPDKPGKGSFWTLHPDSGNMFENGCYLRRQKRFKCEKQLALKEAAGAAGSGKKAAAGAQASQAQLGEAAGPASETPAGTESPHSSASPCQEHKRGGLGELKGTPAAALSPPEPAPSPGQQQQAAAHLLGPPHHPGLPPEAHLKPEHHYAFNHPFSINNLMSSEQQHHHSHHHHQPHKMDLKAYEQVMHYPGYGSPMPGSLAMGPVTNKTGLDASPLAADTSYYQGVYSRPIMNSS

As to `O=C(O)Cc1cc(I)c(Oc2ccc(O)c(I)c2)c(I)c1`, the compound was called inactive in [1], in test [2], in test [3], in test [4], in test [5] and in test [6]. The result in test [7], in [8], in [9], in test [10], in test [11] and in [12] was inactive. The call in test [13], in test [14], in [15], in test [16], in test [17] and in test [18] was inactive. Further, the concentration at half-maximal activity (AC50) in test [6] is 160 µM (active) and 100 µM (active) and 74.8 µM (active); in test [7], 50.9 µM (active); in test [8], 89 µM (active).
`O=c1c(-c2ccc(O)cc2)coc2cc(O)cc(O)c12`: the AC50 in [1] is 27.5 µM (active) and 50.6 µM (active); in test [2], 36.5 µM (active) [middle of 4 runs]; in test [3], 19.1 µM (active) [middle of 4 runs]; in test [4] it was 7.13 µM (active) and 4.78 µM (active); in [5], 34.3 µM (active); in test [7] it was 29.8 µM (active) and 52.6 µM (active). Moreover, the AC50 in [9] was 62.3 µM (active). Besides, the outcome in test [1], in test [4], in test [5], in [6], in [7] and in test [8] was inactive. For the same compound, the compound was called inactive in [9], in test [10], in test [11], in test [12], in test [13] and in [14]. The result in [15], in test [16], in [17] and in test [18] was inactive.
As to `CCCCCCCC[Si](OCC)(OCC)OCC`, the AC50 in [1] was 54.5 µM (active); in test [2], 65.7 µM (active); in test [3] it was 62.9 µM (active) [middle of 4 runs]; in test [4] it was 126 µM (active) [middle of 4 runs]; in test [6], 70.2 µM (active) [middle of 4 runs]; in [8] it was 159 µM (active). Besides, the AC50 in [9] was 69.2 µM (active); in test [10], 153 µM (active); in test [15], 100 µM (active) and 75.6 µM (active); in test [18] it was 162 µM (active). The result in [1], in test [2], in test [5], in test [7], in test [8] and in test [9] was inactive. For the same compound, the call in test [10], in test [12], in test [13], in test [14], in test [15] and in [16] was inactive. For the same compound, the call in [17] and in test [18] was inactive.

As a reminder, the AC50 is the concentration giving half of the maximal activity seen.
